The panel holds about 83,000 compounds, 20% with a hit somewhere; the sample as a whole holds those more often.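 96-well plates, one dose, 48 hours. Percent growth reported; active if below 10.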 A number with no mark means an inactive call. Calls of active or inactive are those of the source.
Experiments:
Test in all cases: NCI-60 one-dose screen, 48 h (100 = growth as untreated, 0 = no growth, -100 = all killed)
Conditions in all cases: 10 µM unless noted
NCI-H23 lung = system: NCI-H23 lung
NCI-H226 lung = system: NCI-H226 lung
NCI-H322M lung = system: NCI-H322M lung
HOP-62 NSCLC = system: HOP-62 NSCLC
NCI-H460 lung = system: NCI-H460 lung
HOP-92 NSCLC = system: HOP-92 NSCLC
NCI-H522 lung = system: NCI-H522 lung
A549/ATCC NSCLC = system: A549/ATCC NSCLC
786-0 renal = system: 786-0 renal
COLO 205 colon = system: COLO 205 colon

| SMILES | growth (NCI-H23 lung) | growth (NCI-H226 lung) | growth (NCI-H322M lung) | growth (HOP-62 NSCLC) | growth (NCI-H460 lung) | growth (HOP-92 NSCLC) | growth (NCI-H522 lung) | growth (A549/ATCC NSCLC) | growth (786-0 renal) | growth (COLO 205 colon) |
| --- | --- | --- | --- | --- | --- | --- | --- | --- | --- | --- |
| C#Cc1cccc(Nc2ncnc3cc(OC)c(OCCCCCCC(=O)NO)cc23)c1 | -31.4% (active) | -10.9% (active) | -8.88% (active) | -37.5% (active) | 1.24% (active) | -26.4% (active) | -58.2% (active) | -32.8% (active) | -15.4% (active) | -65% (active) |
| Cc1cc2c(-c3nc4ccccn4c3N)c(O)c(O)cc2c(O)c1-c1c(C)cc2c(-c3nc4ccccn4c3N)c(O)c(O)cc2c1O | 9.67% (active) | 26% | 29.3% | 11.3% | 7% (active) | -8.82% (active) | -3.16% (active) | 16.4% | 32.4% | -48.5% (active) |
| Cc1nc(NC(=O)N2CCC[C@H]2C(N)=O)sc1-c1ccnc(C(C)(C)C(F)(F)F)c1 | 57.9% | 71% | 6.7% (active) | 49.4% | 24% | -4.57% (active) | 33.6% | 21% | 59.5% | 13.7% |
| Nc1nc(=S)c2ncn(C3OC(COC(=O)c4ccc(Cl)cc4)C(OC(=O)c4ccc(Cl)cc4)C3OC(=O)c3ccc(Cl)cc3)c2[nH]1 (stereo not given) | 91.9% | 86.9% | 97.8% | 106% | 91.1% | 82.7% | 86.8% | 98% | 84.4% | 123% |
| Cn1cnc(-c2cc3nccc(Oc4ccc(NC(=S)NC(=O)Cc5ccccc5)cc4F)c3s2)c1 | 72.5% | 54.5% | 108% | 78.9% | 93.5% | 50.2% | 41.5% | 53.9% | 98.1% | 89% |
| O=c1nc2c(-c3nc4ccccc4s3)n[nH]n2c2sc3c(c12)CCCC3 | 98.2% | 90.1% | 107% | 90.5% | 102% | 90.7% | 99.9% | 96.1% | 102% | 106% |
| CCc1cc2c(cc1N1CCC(N3CCOCC3)CC1)C(C)(C)c1[nH]c3cc(C#N)ccc3c1C2=O | 14.5% | -35% (active) | -12.5% (active) | -61.7% (active) | 1.34% (active) | -10.9% (active) | -38.5% (active) | 7.92% (active) | -45.7% (active) | -42.5% (active) |
| C=CC(=O)Nc1cc(Nc2nccc(-c3cn(C)c4ccccc34)n2)c(OC)cc1N(C)CCN(C)C | 8.43% (active) | -50.5% (active) | -5.77% (active) | -23.9% (active) | -54.8% (active) | -15.8% (active) | -68.6% (active) | -43.5% (active) | -87.9% (active) | -81.1% (active) |
| O=C(O)c1ccc(Nc2ncc3c(n2)-c2ccc(Cl)cc2C(c2c(F)cccc2F)=NC3)cc1 | 64.9% | 51.7% | 89% | 37.7% | 39.5% | 54.4% | 29.9% | 30% | 63% | 2.8% (active) |
| Cc1cc2c(-c3nc4ccccn4c3NC34CC5CC(CC(C5)C3)C4)c(O)c(O)cc2c(O)c1-c1c(C)cc2c(-c3nc4ccccn4c3NC34CC5CC(CC(C5)C3)C4)c(O)c(O)cc2c1O | -1.87% (active) | 12.7% | 30.2% | 1.34% (active) | 5.53% (active) | -9.41% (active) | -5.03% (active) | 2.96% (active) | -12% (active) | 6.77% (active) |
| CC(=Nc1ccccc1)C1=C(O)C(Cc2ccccc2)NC1=O (stereo not given) | -1.27% (active) | 15.4% | 45.7% | 16.7% | 3.86% (active) | -9.07% (active) | -15.4% (active) | -28.9% (active) | 8.26% (active) | -71.8% (active) |
| CC(=O)CC1CCCC1c1ccc2ccccc2c1 (stereo not given) | 96.3% | 95.2% | 96.2% | 96.6% | 101% | 99.7% | 93.5% | 95.6% | 101% | 99.4% |
| Cn1nccc1Nc1nccc(-c2ccn([C@H](CO)c3ccc(Cl)c(F)c3)c(=O)c2)n1 | 68.5% | 110% | 61% | 78.8% | 99.5% | 103% | 71.2% | 72.3% | 93% | 14.4% |
| CC(=O)c1c(C)c2cnc(Nc3ccc(N4CCNCC4)cn3)nc2n(C2CCCC2)c1=O | 50.9% | 52.7% | 31.9% | 42% | 14.1% | 66% | -76.7% (active) | 22.6% | 24.9% | 18.5% |
| N#Cc1c(-c2ccc(Cl)cc2)csc1NC(=O)Nc1cccc(C(F)(F)F)c1 | -8.85% (active) | 17.6% | 31.5% | 18.4% | 5.61% (active) | -4.85% (active) | -9.41% (active) | 11.4% | 22.9% | -0.881% (active) |
| Cc1ccccc1N1C(c2ccccc2)=NNC12C=CC(=O)C=C2Cl (stereo not given) | 98.1% | 115% | 95.4% | 98.3% | 115% | 114% | 95.2% | 75.5% | 106% | 99.3% |
| CCCCCc1ccc(C)cc1OC(=O)CCl | 113% | 104% | 97.3% | 109% | 104% | 73.6% | 103% | 108% | 110% | 107% |
| NS(=O)(=O)c1ccc(CCN2C(=O)/C(=C\c3ccc(Cl)cc3)C=C2c2ccc3ccccc3c2)cc1 | 95.4% | 80.8% | 92.4% | 72% | 102% | 94% | 60.9% | 62% | 93.4% | 100% |
| COc1cc2c(Oc3ccc(NC(=O)C4(C(=O)Nc5ccc(F)cc5)CC4)cc3F)ccnc2cc1OCCCN1CCOCC1 | 10.1% | 12.3% | -1.77% (active) | -13.5% (active) | -40.8% (active) | -58.2% (active) | -57% (active) | -77.1% (active) | -75.7% (active) | -71.3% (active) |
| CC1CCC(n2cnc3c(Cl)ncnc32)O1 (stereo not given) | 89.5% | 95.9% | 86.3% | 91.2% | 101% | 75.5% | 82.9% | 106% | 98.1% | 104% |
| CCN1CCN(CCCN(C[C@H]2Cc3ccccc3CN2)[C@H]2CCCc3cccnc32)CC1 | 101% | 83.7% | 79.7% | 65.2% | 89.8% | 60.3% | 89.3% | 90.9% | 83.3% | 97.2% |
| Cc1cc(-c2cc(O)ccc2Cl)cc2nnc(Nc3ccc(OCCN4CCCC4)cc3)nc12 | -63.2% (active) | -51.7% (active) | -94.4% (active) | -66.1% (active) | -81.6% (active) | -69.1% (active) | -49.5% (active) | -70.7% (active) | -60.6% (active) | -61.4% (active) |
| CC(C)(C)c1cnc(CSc2cnc(NC(=O)C3CCNCC3)s2)o1 | -22.2% (active) | 3.09% (active) | 5.62% (active) | -16.2% (active) | 2.67% (active) | -8.65% (active) | -24.8% (active) | 1.61% (active) | 12% | -45.3% (active) |
| CC(N)C(Cc1ccccc1)c1ccc(Cl)cc1 (stereo not given) | 92.5% | 89.3% | 95.5% | 56.9% | 90.9% | 56.5% | 75.9% | 76.2% | 81% | 84.4% |
| C1=C\COCc2cc(ccc2OCCN2CCCC2)Nc2nccc(n2)-c2cccc(c2)COC/1 | -17.3% (active) | -64.9% (active) | -8.53% (active) | -18.1% (active) | -34.5% (active) | -0.764% (active) | -58.1% (active) | -17.3% (active) | 1.51% (active) | -82% (active) |
| Cc1ccccc1Nc1nc2nonc2nc1Nc1cccc(C)c1C | 17.9% | 48.6% | 80.7% | 72.1% | 41.1% | 22.5% | 3.35% (active) | 27.4% | 65.9% | 59.2% |
| Cc1cc(O)c2c(c1)C1OC(=O)CCCCCN1C1=C2C(=O)c2cccc(OC3CC(O)C(O)C(C)O3)c2C1=O (stereo not given) | 79.8% | 118% | 94.7% | 123% | 65.3% | 134% | 34.1% | 59.9% | 101% | 53.3% |
